# DAX1 inh-1: blocks DAX1 repression of SF-1 activated StAR promoter. HEK293T StAR-luciferase reporter, SF-1/DAX-1 repression relief. inhibition, % at 6.8 µM. 370,000 compounds, 1.1% hits. AID 652010;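 active = inhibition above the mean over all tested compounds plus 3 SD, cut at about 3.6% in these data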;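 also: 0% = DAX-1 cells with DMSO and 100% = cells lacking DAX-1 with DMSO; higher inhibition means more luminescence from relief of DAX-1 repression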
# SMARCA2 act: activators of SMARCA2 function. MG213 cells, MMTV-luciferase reporter, dexamethasone, overnight. activation, % at 9.1 µM. 370,000 compounds, 1% hits. AID 652017; in the data active = activation above about 7.8%;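 also: 0% = vehicle wells and 100% = reference activator wells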
# DAX1 inh-2: inhibits human nuclear receptor DAX1; P51843; HEK293 Gal4-DAX1 luciferase reporter, luminescence; inhibition, % at 6.75 µM; 340,000 compounds, 0.99% hits;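 active = inhibition above the mean over all tested compounds plus 3 SD, cut at about 4.2% in these data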;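 also: 0% = DAX1-transfected cells with DMSO and 100% = empty-vector control cells with DMSO; inhibition shows as a rise in luminescence from relieved DAX1 repression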
# Target sequence (P51843 207-470 limits assumed): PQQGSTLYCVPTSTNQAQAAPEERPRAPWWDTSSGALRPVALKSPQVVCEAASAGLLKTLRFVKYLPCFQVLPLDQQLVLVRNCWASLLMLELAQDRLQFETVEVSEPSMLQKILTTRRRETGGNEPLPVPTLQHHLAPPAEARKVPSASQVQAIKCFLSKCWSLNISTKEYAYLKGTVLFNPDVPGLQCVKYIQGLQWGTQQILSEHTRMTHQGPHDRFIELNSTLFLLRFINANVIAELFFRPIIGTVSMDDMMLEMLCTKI
# hgDAF-12 ag: agonists of H. glycines DAF-12 nuclear receptor; HEK293 GAL4-hgDAF12 UAS-luciferase reporter, agonist luminescence; normalized to butyrate control; activation, % at 6.8 µM; 370,000 compounds, 1.8% hits; AID 687014;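 active = activation above a cutoff set at the mean of all screened compounds plus 3 SD, cut at about 10% in these data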;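 also: 0% = DMSO wells and 100% = sodium butyrate wells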
# ssDAF12 agonist: S. stercoralis DAF-12 activation, primary screen; activation, % at 6.8 µM; 370,000 compounds, 1% hits; HEK293 ssDAF-12/GRIP1 lit1-tk-luc reporter, luminescence; % of 3 µM dafachronic acid response;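 active = activation above the mean over all tested compounds plus 3 SD, cut at about 0.9% in these data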;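 also: 0% = DMSO-only wells and 100% = 3 µM delta7-dafachronic acid wells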
# hcDAF12 agonist: activates DAF-12 receptor from parasite H. contortus; AID 652067; 370,000 compounds, 1.4% hits; activation, % at 6.8 µM; HEK293 hcDAF-12 lit1-tk-luc reporter, luminescence; 0% DMSO, 100% Δ7-dafachronic acid;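 active = activation above the mean of all tested compounds plus 3 SD, cut at about 5.5% in these data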;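 also: 100% = response to 3 µM Δ7-dafachronic acid high control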
# LXR ag: LXR-beta agonism as hcDAF-12 counter-screen; shares compounds with hcDAF12 agonist; AID 743027; activation, % at 6.8 µM; 3,400 tested, under 10 active; HEK293 Gal4-LXR tk-luc reporter, luminescence, 24 h; normalized: DMSO 0%, positive control 100%;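 active = mean percent activation of the reporter above a cutoff set as the average over tested compounds plus their standard deviation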
# hcDAF12 conf: confirmation of H. contortus DAF-12 agonists | HEK293 hcDAF-12 lit1-tk-luc reporter, luminescence; % of Δ7-dafachronic acid response | activation, % at 6.8 µM | 3,400 compounds, 61% hits | shares compounds with hcDAF12 agonist;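 active = mean activation across triplicate tests above the threshold derived from the earlier primary screen, cut at about 5.5% in these data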;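 also: 0% = DMSO only wells and 100% = 3 µM Δ7-dafachronic acid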
# hgDAF12 ag: confirmation of H. glycines DAF-12 agonists | 3,300 compounds, 80% hits | activation, % at 6.8 µM | HEK293 GAL4-hgDAF12 luciferase reporter, agonist mode; percent of butyrate response | shares compounds with hgDAF-12 ag;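 active = mean activation over triplicate wells above the hit cutoff derived from the earlier primary screen, cut at about 11% in these data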;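 also: 0% = DMSO low control and 100% = 2 mM sodium butyrate high control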
# LXRb DAF12 ctr: counter-screen for DAF-12 agonists: agonists of human LXR-beta; 3,300 tested, under 10 active; shares compounds with hgDAF-12 ag; HEK293 Gal4-LXR luciferase reporter, 24 h; activation, % at 6.8 µM; AID 743051;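 active = mean activation of the triplicate above a set limit carried over from the primary screen, none filed active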
# Active calls of the source: *; · = no result given. Hits are enriched below; roughly 4.8% of the tested compounds scored in any of these assays.
SMILES,DAX1 inh-1,SMARCA2 act,DAX1 inh-2,hgDAF-12 ag,ssDAF12 agonist,hcDAF12 agonist,LXR ag,hcDAF12 conf,hgDAF12 ag,LXRb DAF12 ctr
O=C(NN=Cc1ccccc1Cl)c1cccc2ccccc12,-0.3,3.3,1.7,1.4,-0.4,0.8,·,·,·,·
COC(=O)c1cc2c(c3c4cc(OC)ccc4n(S(C)(=O)=O)c13)C(=O)N(C)C2,-1.0,-1.7,·,-0.8,-0.5,-0.4,·,·,·,·
O=C(Nc1nccs1)c1sc2ccccc2c1Cl,3.2,6.0,-0.8,17.5*,3.0*,15.1*,1.6,16.3*,16.7*,1.0
NC(=O)c1cc2ccccc2o/c1=N/NC(=O)c1cccs1,-1.7,-0.3,1.1,3.2,-0.8,0.2,·,·,·,·
Cc1csc(NC(=O)c2ccc3ccccc3n2)n1,2.6,7.4,1.4,18.2*,4.1*,21.1*,1.6,16.3*,26.0*,1.0
CCOC(=O)c1c(C)oc2c1c(C(c1cccnc1)N1CCCCC1)c(O)c1ccccc12 (configuration not stated),2.5,6.7,3.8,14.2*,1.8*,10.5*,0.7,6.8*,5.3,0.3
C=CCSc1nnc(-c2cccnc2)o1,-0.2,0.9,0.4,3.0,-1.2,0.9,·,·,·,·
COC(=O)[C@@H](Cc1c[nH]c2ccccc12)NC(=O)c1ccc2c(c1)OCO2,1.2,4.7,3.6,15.8*,3.2*,13.0*,1.0,7.9*,17.9*,0.7
Cc1cc(Nc2cc(F)c(F)c(F)c2)cc(=O)n1-c1cc(F)c(F)c(F)c1,0.1,-2.5,·,1.4,-0.7,1.2,·,·,·,·
Cc1ccc(-c2nc3nc4ccccc4nc3n2Cc2ccco2)cc1,5.1*,3.3,1.5,16.2*,1.4*,10.8*,1.3,8.8*,13.9*,0.9
COc1ccc(-c2cc(C(=O)N3CCCC3)no2)cc1OC,0.7,5.1,2.3,7.2,-0.9,0.4,·,·,·,·
COc1cccc(OCC(O)CN2CCN(c3ccc(F)cc3)CC2)c1 (configuration not stated),-0.2,-1.1,-1.1,-2.9,-0.8,-0.5,·,·,·,·
Cc1cccc(NC(=S)c2nc3ccccc3s2)c1,2.5,5.2,2.1,13.5*,2.1*,8.8*,1.1,9.9*,16.5*,0.7
Oc1ccccc1-c1cc(-c2cccc(F)c2)n[nH]1,4.4*,2.6,2.7,23.6*,2.4*,21.0*,1.5,15.7*,27.2*,1.1
O=[N+]([O-])c1ccc(COc2ccc(CN3CCCCC3)cc2)cc1,1.7,3.6,0.2,8.3,-0.9,1.5,·,·,·,·
CCc1cccc(NC(=O)c2cnn(-c3ccccc3)c2C)c1,3.1,3.3,4.2,18.9*,0.1,7.9*,1.4,3.7,15.9*,0.7
Clc1ccc(-c2nc3nc4ccccc4nc3n2Cc2ccco2)cc1,3.1,3.0,3.5,14.1*,1.1*,8.4*,0.6,5.8*,7.3,0.2
COc1ccccc1C(=O)n1ccc2ccc(-c3ccc4ccn(Cc5ccccc5)c4c3)cc21,-1.9,-2.9,·,-1.0,-0.6,0.8,·,·,·,·
COc1ccc2nc(SCC(C)=O)c(C#N)cc2c1,3.9*,5.9,5.9*,18.9*,2.5*,11.7*,2.1,10.9*,24.7*,1.4
CCOc1ccc(-c2cc(C(=O)NN)[nH]n2)cc1,3.6,5.7,1.5,15.7*,0.3,6.8*,-0.1,1.2,4.0,0.0
COC(=O)[C@]12C[C@H](CC(=O)N3CCSCC3)C(=O)N(Cc3ccco3)C1=C[C@H](C(C)(C)C)O[C@@H]2C,-1.0,-3.2,·,4.2,-1.5,-1.0,·,·,·,·

# Screening data as filed in PubChem.
